Assay results taken from PubChem BioAssay (NCATS).
Inconclusive results are not listed. The source made the active and inactive calls. Calls follow the shape of the dose curve; as a rule, active = well fitted inhibition curve with a large enough effect; inconclusive = small, poorly fitted or top-dose-only effect; inactive = flat fitted curve, though single readings scatter. Where a SMILES comes first, the peptide text is derived from it. Bridges are numbered along the chain shown (N, C = ends). [ ]: non-standard residue; d: D form. The star is where a group is joined. X1 = CCC(C)C(N)C1=NC(C(=O)*)CS1; dOrn = NCCC[C@@H](N)C(=O)O

Test: P-glycoprotein substrates identified in KB-8-5-11 adenocarcinoma cell line, qHTS therapeutic library screen (AID 1346987); also: nearly all actives have a fitted effect of over 65% in size
Details: KB-8-5-11 (P-gp overexpressing) viability, CellTiter-Glo, 72 h; series mostly up to 44.5 µM; activity change, negative = cytotoxicity: at the top concentration
In short: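 Luminescence from CellTiter-Glo, read 5 min after addition, quantified survival of KB-8-5-11 (P-gp-overexpressing) cells exposed to compounds for 72 h. AC50 was derived from concentration-response curves.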
% is scaled to controls: 0 for no effect and ±100 for the full control effect; potency is read from the fitted curve at half-maximal effect.

Row | Compound | activity change, negative = cytotoxicity | outcome | Potency
1 | Cc1nn(C)c2c1C(c1ccc(C(F)(F)F)cc1)C(C#N)=C(N)O2 (stereo not drawn) | 7.4% (inactive) |  | 
2 | CC1=C2CC3OC3(C)CCC3OC3(C)CC2OC1=O (stereo not drawn) | 8.56% (inactive) |  | 
3 | C[C@@H]1O[C@@H](O[C@@H]2[C@@H](O)[C@@H](O)[C@H](O[C@@H]3[C@@H](O)[C@@H](O[C@]4(CO)O[C@H](CO)[C@@H](O)[C@@H]4OC(=O)/C=C/c4ccc(O)cc4)O[C@H](CO)[C@H]3OC(=O)/C=C/c3ccc(O)cc3)O[C@H]2C)[C@H](O)[C@H](O)[C@H]1O |  | inactive [at 9.29 µM] | 
4 | O=C(O[C@H]1[C@@H]2C[C@@H]3OC[C@@](O)([C@H]2[C@H](O[C@@H]2O[C@H](CO)[C@@H](O)[C@H](O)[C@H]2O)O3)[C@@H]1O)c1ccccc1 | 1.77% [at 17.3 µM] (inactive) |  | 
5 | CNC(=O)Nc1ccc(OC)c(NC(=O)NC(=O)c2cc(F)c(F)cc2Cl)c1 |  | inactive | 
6 | Cc1[nH]cnc1C1CCN(c2nc3cccc4c3n2CCC4=O)CC1 |  | inactive | 
7 | NC(=O)c1ccc(OCC2NC(=O)C3CCCN3C2=O)cc1 (stereo not drawn) |  | inactive | 
8 | COc1cc(/C=C/C(=O)OC[C@H]2O[C@H](O[C@]3(CO)O[C@H](CO)[C@@H](O)[C@@H]3O)[C@H](O)[C@@H](O)[C@@H]2O)cc(OC)c1O | 3.72% [at 17.3 µM] (inactive) |  | 
9 | CC(C)CC(=O)n1cc(C(N)=O)c(=O)cc1C(O)c1ccccc1 (stereo not drawn) | 5.49% (inactive) |  | 
10 | O=C(O)c1cc(=O)c2c3nc4ccccc4oc-3cc(=O)c2[nH]1 | -7.26% (inactive) |  | 
11 | CCCC(=O)O[C@]1(C(=O)CCl)[C@H](C)C[C@@H]2[C@H]3CCC4=CC(=O)C=C[C@]4(C)[C@@]3(F)C(=O)C[C@@]21C |  |  | 13 µM (active)
12 | C[C@H](NCc1ccc(OCc2ccccc2F)cc1)C(N)=O |  | inactive | 
13 | Cc1ccccc1 | 2.08% (inactive) |  | 
14 | CCCCCCCCCCCC[n+]1ccc2ccccc2c1 | -28.3% (inactive) |  | 
15 | Cc1c(-c2ccnn2C)cc(C(=O)NCc2ccc(S(C)(=O)=O)cn2)c(=O)n1-c1cccc(C(F)(F)F)c1 |  |  | inactive
16 | C[C@@H]1O[C@@H](O[C@H]2[C@H](OC(=O)[C@]34CCC(C)(C)C[C@H]3C3=CCC5[C@@]6(C)C[C@H](O)[C@H](O[C@@H]7O[C@H](CO)[C@@H](O[C@@H]8O[C@H](CO)[C@@H](O)[C@H](O)[C@H]8O)[C@H](O)[C@H]7O)[C@@](C)(CO)C6[C@H](O)C[C@@]5(C)[C@]3(C)C[C@H]4O)OC[C@H](O)[C@@H]2O)[C@H](O)[C@H](O)[C@H]1O[C@@H]1OC[C@@H](O)[C@H](O[C@@H]2OC[C@](O)(CO)[C@H]2O)[C@H]1O (stereo partly drawn) |  | inactive [at 9.29 µM] | 
17 | CC1=CC(=O)OC(C)(CC(C)(O)C(=O)O)C1 (stereo not drawn) | 8.13% (inactive) |  | 
18 | CCC(C)C(N)C1=NC(C(=O)N[C@@H](CC(C)C)C(=O)N[C@H](CCC(=O)O)C(=O)N[C@H](C(=O)N[C@H]2CCCCNC(=O)[C@H](CC(N)=O)NC(=O)[C@@H](CC(=O)O)NC(=O)[C@H](Cc3cnc[nH]3)NC(=O)[C@@H](Cc3ccccc3)NC(=O)[C@H]([C@@H](C)CC)NC(=O)[C@@H](CCCN)NC2=O)[C@@H](C)CC)CS1 (stereo partly drawn) (X1-L[dE]IK[dOrn]I[dF]H[dD]N; lactam 4-C) |  |  | inactive
19 | COC(=O)C1C(c2ccc(O)cc2)C(C(=O)OC)C1c1ccc(O)cc1 (stereo not drawn) | 8.52% (inactive) |  | 

Row | Compound | activity change, negative = cytotoxicity | outcome | Potency
20 | CC(=O)N(O)CCCCCN1C(=O)CCC1=O | 3.18% (inactive) |  | 
21 | C/C=C(\C)C(=O)O[C@H]1[C@@H](O[C@]2(COC(=O)CC(C)C)O[C@H](COC(=O)C(C)C)[C@@H](OC(C)=O)[C@@H]2O)O[C@H](COC(C)=O)[C@@H](O)[C@@H]1O |  | inactive [at 17.3 µM] | 
22 | CC(C)CC(=O)OC[C@H]1O[C@@](COC(=O)CC(C)C)(O[C@H]2O[C@H](CO)[C@@H](O)[C@H](O)[C@H]2OC(=O)CC(C)C)[C@@H](OC(=O)CC(C)C)[C@@H]1O |  | inactive [at 17.3 µM] | 
23 | CC(=O)OCC(=O)O[C@@H]1[C@H]2[C@@H](OC(=O)c3ccccc3)[C@@H](C)C[C@]2(O)[C@H](OC(C)=O)C2(C)[C@H]3CC(C)(C)C(=O)[C@@H]3CC1(OC(C)=O)[C@@H]2OC(C)=O (stereo partly drawn) | -14.7% [at 17.3 µM] (inactive) |  | 
24 | C[C@@H]1CC[C@]2(C(=O)O)CC[C@]3(C)C(=CCC4[C@]5(C)C(CC[C@]43C)C(C)(C)[C@@H](O)[C@H](O)[C@@H]5O)C2[C@]1(C)O (stereo partly drawn) |  | inactive [at 17.3 µM] | 
25 | C=CC(C)(CC/C=C(\C)CC/C=C(\C)CC(O)/C=C(\C)C(=O)O)O[C@@H]1O[C@H](CO)[C@@H](O)[C@H](O)[C@H]1O[C@@H]1O[C@H](CO)[C@@H](O)[C@H](O)[C@H]1O (stereo partly drawn) |  | inactive [at 17.3 µM] | 
26 | CC(=O)O[C@H]1CC[C@@]2(CI)C(=CC[C@@H]3[C@@H]2CC[C@]2(C)[C@@H]([C@H](C)CCCC(C)C)CC[C@@H]32)C1 |  | inactive [at 9.29 µM] | 
27 | O=C(c1ccccn1)c1cnn2c(-c3ccncc3)ccnc12 |  | inactive | 
28 | CC[C@H]1OC(=O)C[C@@H](O)[C@H](C)[C@@H](O[C@@H]2O[C@H](C)[C@@H](O)[C@H](N(C)C)[C@H]2O)[C@@H](CCN2C[C@H](C)C[C@H](C)C2)C[C@@H](C)C(=O)/C=C/C(C)=C/[C@@H]1CO[C@@H]1O[C@H](C)[C@@H](O)[C@@H](OC)[C@H]1OC |  |  | inactive
29 | CCNC(=O)[C@H]1O[C@H](n2cnc3c(NCC(c4ccccc4)c4ccccc4)nc(C(=O)NCCNC(=O)NC4CCN(c5ccccn5)CC4)nc32)[C@H](O)[C@@H]1O |  | inactive | 
30 | CCOC(=O)Nc1nc2ccccc2[nH]1 | 0.805% (inactive) |  | 
31 | CC(=O)O[C@H]1[C@H](Oc2ccccc2COC(=O)C2(O)C=CCCC2=O)O[C@H](CO)[C@@H](O)[C@@H]1O (stereo partly drawn) | -1.5% [at 17.3 µM] (inactive) |  | 
32 | C[C@]1(OC(=O)/C=C/c2ccccc2)C[C@H](O)[C@]2(O)C=CO[C@@H](O[C@@H]3O[C@H](CO)[C@@H](O)[C@H](O)[C@H]3O)C12 (stereo partly drawn) |  | inactive [at 17.3 µM] | 
33 | CC(=O)Oc1c(C)cc(OCC(O)CNC(C)C)c(C)c1C (stereo not drawn) | 3.8% (inactive) |  | 
34 | COc1ccc2c(c1O)OC[C@H]1c3ccc(O)cc3O[C@@H]21 |  | inactive | 
35 | CN1CC[C@@H](NC(=O)Nc2ccc(C#N)cc2)C[C@@H]1c1nc2ccccc2[nH]1 | 1.99% (inactive) |  | 
36 | CC(=O)N[C@@H](CC(=O)N[C@@H](CCC(=O)O)C(=O)O)C(=O)O | -4.31% (inactive) |  | 
37 | Clc1ccc2c(c1)C1=NCCN1c1c(-c3noc(C4CC4)n3)ncn1-2 | -12.8% (inactive) |  | 
38 | CCC[C@@H]1C[C@@H](C(=O)N[C@@H]([C@H]2O[C@H](SC)[C@H](O)[C@@H](O)[C@@H]2O)[C@@H](C)O)N(C)C1 |  | inactive | 
